# Measurements reported in ChEMBL document CHEMBL2218924, “A broad activity screen in support of a chemogenomic map for kinase signalling research and drug discovery” (Biochem J, 2013).
# Legend:
# [1] = target: T1, Ephrin type-A receptor 3 (Homo sapiens) (UniProt P29320); details: at 10 µM
# T1 sequence (whole entry): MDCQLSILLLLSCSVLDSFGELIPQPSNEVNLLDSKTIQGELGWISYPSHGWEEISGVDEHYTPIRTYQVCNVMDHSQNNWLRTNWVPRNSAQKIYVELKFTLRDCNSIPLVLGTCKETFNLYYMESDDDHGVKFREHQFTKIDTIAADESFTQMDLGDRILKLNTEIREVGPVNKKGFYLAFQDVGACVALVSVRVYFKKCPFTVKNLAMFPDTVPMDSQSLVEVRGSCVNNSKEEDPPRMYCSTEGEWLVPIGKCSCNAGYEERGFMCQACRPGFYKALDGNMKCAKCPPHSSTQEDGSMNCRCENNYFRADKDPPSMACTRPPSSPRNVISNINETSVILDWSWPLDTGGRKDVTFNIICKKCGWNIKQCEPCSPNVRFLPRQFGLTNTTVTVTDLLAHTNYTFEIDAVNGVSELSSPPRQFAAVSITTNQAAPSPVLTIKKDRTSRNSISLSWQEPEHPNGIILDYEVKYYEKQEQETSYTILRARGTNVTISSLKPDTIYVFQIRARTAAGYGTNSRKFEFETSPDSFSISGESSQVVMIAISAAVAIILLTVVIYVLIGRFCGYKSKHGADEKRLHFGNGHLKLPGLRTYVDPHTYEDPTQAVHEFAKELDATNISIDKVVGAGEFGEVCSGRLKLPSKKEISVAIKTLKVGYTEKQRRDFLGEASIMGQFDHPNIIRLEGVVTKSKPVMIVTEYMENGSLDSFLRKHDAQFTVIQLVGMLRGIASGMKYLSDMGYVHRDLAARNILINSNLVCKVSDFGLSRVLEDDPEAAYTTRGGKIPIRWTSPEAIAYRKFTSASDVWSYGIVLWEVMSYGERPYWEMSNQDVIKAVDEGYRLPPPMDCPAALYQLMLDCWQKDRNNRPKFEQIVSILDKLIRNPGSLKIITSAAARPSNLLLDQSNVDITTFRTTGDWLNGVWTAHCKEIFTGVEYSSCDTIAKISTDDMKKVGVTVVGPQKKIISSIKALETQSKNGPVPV
# [2] = target: Ephrin type-A receptor 4 (Homo sapiens) (UniProt P54764); details: at 1 µM
# [3] = target: Ephrin type-A receptor 4 (Homo sapiens) (UniProt P54764); details: at 10 µM
# [4] = target: Ephrin type-A receptor 5 (Homo sapiens) (UniProt P54756); details: at 1 µM
# [5] = target: Ephrin type-A receptor 5 (Homo sapiens) (UniProt P54756); details: at 10 µM
# [6] = target: Ephrin type-A receptor 7 (Homo sapiens) (UniProt Q15375); details: at 10 µM
# [7] = target: T2, Ephrin type-A receptor 8 (Homo sapiens) (UniProt P29322); details: at 1 µM
# T2 sequence (whole entry): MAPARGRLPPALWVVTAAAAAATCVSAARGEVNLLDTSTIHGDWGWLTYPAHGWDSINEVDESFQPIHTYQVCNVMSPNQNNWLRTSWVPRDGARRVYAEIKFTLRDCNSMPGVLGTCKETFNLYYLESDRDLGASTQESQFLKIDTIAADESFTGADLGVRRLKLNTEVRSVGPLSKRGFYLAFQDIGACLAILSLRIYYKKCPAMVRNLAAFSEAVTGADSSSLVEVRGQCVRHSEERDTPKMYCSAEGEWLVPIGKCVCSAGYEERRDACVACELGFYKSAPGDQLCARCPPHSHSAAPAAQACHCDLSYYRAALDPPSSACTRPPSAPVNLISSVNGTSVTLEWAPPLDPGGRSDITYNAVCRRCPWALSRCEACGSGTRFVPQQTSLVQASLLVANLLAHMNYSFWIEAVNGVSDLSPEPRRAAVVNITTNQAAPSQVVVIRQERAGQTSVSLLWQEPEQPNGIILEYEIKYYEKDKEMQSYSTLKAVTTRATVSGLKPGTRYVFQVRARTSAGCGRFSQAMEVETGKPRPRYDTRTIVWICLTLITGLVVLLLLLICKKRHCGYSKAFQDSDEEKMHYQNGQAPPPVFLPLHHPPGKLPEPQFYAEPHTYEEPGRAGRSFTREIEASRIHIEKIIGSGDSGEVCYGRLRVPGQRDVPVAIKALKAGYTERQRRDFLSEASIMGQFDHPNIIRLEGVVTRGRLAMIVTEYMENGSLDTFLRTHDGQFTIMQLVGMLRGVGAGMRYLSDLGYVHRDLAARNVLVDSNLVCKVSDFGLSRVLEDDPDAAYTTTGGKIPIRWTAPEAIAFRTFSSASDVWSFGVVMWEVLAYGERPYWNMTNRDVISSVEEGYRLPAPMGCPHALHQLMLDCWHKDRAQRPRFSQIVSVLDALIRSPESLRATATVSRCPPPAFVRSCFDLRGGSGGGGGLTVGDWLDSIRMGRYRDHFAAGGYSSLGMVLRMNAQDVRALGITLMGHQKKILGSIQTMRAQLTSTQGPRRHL
# [8] = target: T3, Ephrin type-B receptor 1 (Homo sapiens) (UniProt P54762); details: at 1 µM
# T3 sequence (whole entry): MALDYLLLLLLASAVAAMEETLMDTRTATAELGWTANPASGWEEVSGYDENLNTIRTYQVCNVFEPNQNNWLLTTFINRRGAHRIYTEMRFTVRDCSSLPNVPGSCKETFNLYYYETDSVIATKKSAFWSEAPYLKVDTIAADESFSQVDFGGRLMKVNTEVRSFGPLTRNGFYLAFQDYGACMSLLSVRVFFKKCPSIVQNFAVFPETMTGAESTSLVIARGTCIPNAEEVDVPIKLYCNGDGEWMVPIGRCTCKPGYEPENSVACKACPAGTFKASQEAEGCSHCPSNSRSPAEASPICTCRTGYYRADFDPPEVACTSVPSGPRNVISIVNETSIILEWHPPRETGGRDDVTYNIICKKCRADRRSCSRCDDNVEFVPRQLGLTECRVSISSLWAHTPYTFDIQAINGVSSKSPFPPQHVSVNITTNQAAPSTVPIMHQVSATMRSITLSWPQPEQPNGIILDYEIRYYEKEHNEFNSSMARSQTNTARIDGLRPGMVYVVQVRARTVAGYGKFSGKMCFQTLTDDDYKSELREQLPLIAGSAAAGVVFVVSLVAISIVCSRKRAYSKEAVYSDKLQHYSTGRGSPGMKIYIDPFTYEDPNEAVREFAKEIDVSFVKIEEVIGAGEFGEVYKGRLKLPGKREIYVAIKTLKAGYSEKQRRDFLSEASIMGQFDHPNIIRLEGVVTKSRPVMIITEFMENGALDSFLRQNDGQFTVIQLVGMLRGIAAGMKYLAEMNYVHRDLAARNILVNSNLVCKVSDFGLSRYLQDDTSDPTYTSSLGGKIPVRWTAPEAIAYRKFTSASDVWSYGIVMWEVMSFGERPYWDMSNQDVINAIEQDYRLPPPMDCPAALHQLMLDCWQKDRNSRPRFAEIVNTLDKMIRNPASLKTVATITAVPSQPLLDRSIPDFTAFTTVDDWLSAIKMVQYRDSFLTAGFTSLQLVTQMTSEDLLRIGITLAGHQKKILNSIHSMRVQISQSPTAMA
# [9] = target: T3, Ephrin type-B receptor 1 (Homo sapiens); details: at 10 µM
# [10] = target: T4, Ephrin type-B receptor 2 (Homo sapiens) (UniProt P29323); details: at 1 µM
# T4 sequence (whole entry): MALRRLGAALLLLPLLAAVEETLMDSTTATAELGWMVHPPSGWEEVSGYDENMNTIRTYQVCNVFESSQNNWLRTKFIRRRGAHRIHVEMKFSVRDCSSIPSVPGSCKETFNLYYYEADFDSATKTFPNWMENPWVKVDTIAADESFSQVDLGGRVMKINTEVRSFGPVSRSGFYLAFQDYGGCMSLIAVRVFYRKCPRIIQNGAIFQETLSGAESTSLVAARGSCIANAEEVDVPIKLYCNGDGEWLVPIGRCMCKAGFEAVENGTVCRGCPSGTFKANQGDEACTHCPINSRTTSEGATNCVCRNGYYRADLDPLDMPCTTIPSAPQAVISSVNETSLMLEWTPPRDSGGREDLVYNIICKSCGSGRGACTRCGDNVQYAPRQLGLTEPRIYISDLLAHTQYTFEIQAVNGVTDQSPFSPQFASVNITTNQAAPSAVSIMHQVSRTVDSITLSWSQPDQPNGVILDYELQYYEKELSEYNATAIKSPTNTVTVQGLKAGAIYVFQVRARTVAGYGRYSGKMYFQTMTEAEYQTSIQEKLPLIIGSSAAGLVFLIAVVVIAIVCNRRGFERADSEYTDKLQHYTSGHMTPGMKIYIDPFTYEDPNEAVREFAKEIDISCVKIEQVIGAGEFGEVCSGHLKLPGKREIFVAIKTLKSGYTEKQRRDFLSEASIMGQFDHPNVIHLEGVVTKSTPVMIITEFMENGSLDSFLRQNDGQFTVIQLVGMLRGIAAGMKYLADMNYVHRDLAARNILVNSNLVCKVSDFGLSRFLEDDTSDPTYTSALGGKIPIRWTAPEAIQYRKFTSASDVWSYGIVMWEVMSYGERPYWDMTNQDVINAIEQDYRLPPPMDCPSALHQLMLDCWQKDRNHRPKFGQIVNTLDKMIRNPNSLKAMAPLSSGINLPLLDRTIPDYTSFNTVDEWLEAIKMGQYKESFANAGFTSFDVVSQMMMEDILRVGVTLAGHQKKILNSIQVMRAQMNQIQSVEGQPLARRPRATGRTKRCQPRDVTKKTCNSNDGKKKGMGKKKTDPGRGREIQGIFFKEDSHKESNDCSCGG
# [11] = target: T4, Ephrin type-B receptor 2 (Homo sapiens); details: at 10 µM
# [12] = target: T5, Ephrin type-B receptor 3 (Homo sapiens) (UniProt P54753); details: at 1 µM
# T5 sequence (whole entry): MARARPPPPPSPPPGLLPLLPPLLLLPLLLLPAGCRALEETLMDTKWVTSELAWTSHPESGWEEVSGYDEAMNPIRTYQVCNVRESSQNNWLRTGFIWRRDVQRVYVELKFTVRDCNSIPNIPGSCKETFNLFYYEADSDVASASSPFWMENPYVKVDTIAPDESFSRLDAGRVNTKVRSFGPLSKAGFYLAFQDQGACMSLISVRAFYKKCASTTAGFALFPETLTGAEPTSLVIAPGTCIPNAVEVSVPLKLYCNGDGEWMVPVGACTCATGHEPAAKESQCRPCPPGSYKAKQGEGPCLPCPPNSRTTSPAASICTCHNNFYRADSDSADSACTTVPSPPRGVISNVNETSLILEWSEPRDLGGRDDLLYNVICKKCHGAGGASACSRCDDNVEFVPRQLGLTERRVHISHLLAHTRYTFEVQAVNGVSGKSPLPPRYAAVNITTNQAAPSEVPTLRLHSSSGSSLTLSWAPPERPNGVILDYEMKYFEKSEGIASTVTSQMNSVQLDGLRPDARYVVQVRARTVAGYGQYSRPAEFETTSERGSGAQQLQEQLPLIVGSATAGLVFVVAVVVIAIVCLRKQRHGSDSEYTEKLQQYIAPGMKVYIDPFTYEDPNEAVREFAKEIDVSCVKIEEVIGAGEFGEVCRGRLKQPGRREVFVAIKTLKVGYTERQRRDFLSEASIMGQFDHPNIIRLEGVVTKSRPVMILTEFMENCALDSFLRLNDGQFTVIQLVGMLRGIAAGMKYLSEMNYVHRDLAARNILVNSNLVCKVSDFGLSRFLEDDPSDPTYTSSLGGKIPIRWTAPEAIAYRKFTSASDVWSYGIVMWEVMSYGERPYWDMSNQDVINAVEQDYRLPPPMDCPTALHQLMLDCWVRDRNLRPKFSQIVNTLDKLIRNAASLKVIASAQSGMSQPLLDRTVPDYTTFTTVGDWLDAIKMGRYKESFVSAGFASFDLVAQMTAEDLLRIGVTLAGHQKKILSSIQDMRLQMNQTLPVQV
# [13] = target: T5, Ephrin type-B receptor 3 (Homo sapiens); details: at 10 µM
# [14] = target: T6, Ephrin type-B receptor 4 (Homo sapiens) (UniProt P54760); details: at 1 µM
# T6 sequence (whole entry): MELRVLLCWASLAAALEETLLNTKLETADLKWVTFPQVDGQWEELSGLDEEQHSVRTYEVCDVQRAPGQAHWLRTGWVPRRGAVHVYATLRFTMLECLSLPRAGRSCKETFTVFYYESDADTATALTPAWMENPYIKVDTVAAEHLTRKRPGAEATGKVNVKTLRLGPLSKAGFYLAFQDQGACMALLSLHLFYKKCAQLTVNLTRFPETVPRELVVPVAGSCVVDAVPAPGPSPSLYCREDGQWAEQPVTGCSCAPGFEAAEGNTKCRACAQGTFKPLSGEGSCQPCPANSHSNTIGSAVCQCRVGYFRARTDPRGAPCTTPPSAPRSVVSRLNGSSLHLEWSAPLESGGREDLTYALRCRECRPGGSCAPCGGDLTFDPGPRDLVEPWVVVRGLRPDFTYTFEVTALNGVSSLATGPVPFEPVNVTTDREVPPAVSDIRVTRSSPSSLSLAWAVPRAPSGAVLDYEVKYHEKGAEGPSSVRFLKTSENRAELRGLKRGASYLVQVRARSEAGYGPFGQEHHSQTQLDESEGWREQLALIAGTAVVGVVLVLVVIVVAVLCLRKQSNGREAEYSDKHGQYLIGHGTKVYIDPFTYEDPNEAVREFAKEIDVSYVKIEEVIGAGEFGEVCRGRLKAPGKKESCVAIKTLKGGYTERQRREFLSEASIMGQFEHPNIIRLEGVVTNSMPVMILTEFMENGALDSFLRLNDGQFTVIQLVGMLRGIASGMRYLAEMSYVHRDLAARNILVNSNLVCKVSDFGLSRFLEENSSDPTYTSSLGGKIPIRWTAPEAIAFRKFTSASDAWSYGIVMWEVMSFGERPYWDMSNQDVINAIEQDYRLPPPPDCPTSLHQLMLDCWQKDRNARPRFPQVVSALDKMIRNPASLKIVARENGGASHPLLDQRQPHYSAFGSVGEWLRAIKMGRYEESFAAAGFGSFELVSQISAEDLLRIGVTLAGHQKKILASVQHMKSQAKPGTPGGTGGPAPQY
# [15] = target: T6, Ephrin type-B receptor 4 (Homo sapiens); details: at 10 µM
# [16] = target: Receptor tyrosine-protein kinase erbB-4 (Homo sapiens) (UniProt Q15303); details: at 1 µM
# [17] = target: Receptor tyrosine-protein kinase erbB-4 (Homo sapiens) (UniProt Q15303); details: at 10 µM
# [18] = target: Focal adhesion kinase 1 (Homo sapiens) (UniProt Q05397); details: at 1 µM
# Sequence of Ephrin type-A receptor 4 (Homo sapiens) (P54764 whole entry): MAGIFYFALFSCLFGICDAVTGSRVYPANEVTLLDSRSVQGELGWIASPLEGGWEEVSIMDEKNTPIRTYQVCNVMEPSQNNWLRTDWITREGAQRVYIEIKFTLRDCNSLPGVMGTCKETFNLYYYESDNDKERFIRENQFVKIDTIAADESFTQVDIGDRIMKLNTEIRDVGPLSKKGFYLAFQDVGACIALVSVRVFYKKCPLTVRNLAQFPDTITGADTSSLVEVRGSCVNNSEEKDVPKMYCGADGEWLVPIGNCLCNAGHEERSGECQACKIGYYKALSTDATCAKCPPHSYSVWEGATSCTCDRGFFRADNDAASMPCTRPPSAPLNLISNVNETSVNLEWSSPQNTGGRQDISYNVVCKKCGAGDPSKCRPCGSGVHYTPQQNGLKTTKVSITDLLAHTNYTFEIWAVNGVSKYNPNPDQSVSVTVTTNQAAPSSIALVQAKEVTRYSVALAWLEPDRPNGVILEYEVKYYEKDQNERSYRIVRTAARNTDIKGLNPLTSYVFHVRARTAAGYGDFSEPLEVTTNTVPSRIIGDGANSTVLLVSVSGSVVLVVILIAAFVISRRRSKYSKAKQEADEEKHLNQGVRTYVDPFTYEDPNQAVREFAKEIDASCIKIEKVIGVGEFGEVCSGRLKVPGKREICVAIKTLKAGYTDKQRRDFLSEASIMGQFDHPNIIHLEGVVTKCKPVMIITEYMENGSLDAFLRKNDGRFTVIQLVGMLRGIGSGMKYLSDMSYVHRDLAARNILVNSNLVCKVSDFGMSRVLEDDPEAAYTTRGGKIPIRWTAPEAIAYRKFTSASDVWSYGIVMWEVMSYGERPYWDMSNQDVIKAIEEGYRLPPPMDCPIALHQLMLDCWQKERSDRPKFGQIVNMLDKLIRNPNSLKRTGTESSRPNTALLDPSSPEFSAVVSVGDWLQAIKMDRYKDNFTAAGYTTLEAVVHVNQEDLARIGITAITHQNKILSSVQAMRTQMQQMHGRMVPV
# Sequence of Receptor tyrosine-protein kinase erbB-4 (Homo sapiens) (Q15303 whole entry): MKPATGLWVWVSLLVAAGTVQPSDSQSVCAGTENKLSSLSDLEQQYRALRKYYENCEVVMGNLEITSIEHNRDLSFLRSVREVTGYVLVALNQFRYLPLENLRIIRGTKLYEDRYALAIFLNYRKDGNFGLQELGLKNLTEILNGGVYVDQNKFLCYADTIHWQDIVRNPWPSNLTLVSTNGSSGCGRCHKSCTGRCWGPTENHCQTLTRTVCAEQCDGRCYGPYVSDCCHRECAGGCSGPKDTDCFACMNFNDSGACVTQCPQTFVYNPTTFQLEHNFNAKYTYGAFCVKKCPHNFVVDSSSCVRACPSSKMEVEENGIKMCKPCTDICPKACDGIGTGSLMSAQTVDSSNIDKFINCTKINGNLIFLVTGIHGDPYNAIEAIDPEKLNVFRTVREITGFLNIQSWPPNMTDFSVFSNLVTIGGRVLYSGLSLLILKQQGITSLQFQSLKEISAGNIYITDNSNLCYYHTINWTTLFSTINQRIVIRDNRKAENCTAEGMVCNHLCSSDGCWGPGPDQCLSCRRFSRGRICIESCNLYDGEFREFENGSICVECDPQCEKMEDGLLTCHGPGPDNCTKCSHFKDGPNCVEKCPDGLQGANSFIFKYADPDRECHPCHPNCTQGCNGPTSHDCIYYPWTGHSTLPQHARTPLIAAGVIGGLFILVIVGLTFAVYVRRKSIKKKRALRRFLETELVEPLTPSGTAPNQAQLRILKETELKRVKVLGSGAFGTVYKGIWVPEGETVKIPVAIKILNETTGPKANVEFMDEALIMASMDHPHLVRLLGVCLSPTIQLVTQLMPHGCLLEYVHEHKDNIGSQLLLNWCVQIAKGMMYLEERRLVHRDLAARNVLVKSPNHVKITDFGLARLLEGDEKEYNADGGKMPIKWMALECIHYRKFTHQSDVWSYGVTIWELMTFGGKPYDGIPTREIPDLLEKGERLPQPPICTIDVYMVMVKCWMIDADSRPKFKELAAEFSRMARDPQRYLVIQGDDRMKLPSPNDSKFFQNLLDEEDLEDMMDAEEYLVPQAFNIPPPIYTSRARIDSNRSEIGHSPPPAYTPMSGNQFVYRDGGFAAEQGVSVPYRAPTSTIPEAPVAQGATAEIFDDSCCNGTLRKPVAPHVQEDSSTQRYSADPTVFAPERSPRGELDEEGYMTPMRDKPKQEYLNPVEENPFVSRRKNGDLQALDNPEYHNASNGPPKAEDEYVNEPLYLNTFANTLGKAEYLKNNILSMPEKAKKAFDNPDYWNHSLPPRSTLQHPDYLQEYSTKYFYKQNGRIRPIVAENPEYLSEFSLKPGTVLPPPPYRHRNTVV
# Sequence of Ephrin type-A receptor 5 (Homo sapiens) (P54756 whole entry): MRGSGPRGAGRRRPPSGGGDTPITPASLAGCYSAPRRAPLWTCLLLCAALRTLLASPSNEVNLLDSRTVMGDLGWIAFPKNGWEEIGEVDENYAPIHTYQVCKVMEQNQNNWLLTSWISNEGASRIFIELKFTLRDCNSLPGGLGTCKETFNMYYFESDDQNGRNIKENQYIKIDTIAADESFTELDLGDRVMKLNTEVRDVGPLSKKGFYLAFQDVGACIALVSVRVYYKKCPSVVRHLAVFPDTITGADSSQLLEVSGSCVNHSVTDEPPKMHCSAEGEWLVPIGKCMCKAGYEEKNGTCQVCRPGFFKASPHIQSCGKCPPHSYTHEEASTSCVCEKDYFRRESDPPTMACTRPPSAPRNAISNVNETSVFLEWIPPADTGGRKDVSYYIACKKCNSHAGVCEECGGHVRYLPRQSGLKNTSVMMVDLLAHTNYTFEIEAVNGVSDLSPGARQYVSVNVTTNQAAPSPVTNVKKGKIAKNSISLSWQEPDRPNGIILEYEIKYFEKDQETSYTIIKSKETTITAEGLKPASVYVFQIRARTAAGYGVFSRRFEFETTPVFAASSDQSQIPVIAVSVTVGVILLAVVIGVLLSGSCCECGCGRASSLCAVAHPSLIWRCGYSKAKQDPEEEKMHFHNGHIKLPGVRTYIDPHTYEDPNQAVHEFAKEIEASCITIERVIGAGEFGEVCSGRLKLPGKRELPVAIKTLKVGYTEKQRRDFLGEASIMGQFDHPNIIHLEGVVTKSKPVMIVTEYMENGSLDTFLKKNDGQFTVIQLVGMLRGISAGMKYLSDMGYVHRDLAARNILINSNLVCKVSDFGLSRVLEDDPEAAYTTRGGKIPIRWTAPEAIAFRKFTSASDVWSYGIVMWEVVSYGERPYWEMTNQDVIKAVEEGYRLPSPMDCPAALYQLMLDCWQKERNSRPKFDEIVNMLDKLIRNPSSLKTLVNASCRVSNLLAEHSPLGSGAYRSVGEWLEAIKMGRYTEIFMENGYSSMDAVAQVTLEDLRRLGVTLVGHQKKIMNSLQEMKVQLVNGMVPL
# Sequence of Ephrin type-A receptor 7 (Homo sapiens) (Q15375 28-998 limits assumed): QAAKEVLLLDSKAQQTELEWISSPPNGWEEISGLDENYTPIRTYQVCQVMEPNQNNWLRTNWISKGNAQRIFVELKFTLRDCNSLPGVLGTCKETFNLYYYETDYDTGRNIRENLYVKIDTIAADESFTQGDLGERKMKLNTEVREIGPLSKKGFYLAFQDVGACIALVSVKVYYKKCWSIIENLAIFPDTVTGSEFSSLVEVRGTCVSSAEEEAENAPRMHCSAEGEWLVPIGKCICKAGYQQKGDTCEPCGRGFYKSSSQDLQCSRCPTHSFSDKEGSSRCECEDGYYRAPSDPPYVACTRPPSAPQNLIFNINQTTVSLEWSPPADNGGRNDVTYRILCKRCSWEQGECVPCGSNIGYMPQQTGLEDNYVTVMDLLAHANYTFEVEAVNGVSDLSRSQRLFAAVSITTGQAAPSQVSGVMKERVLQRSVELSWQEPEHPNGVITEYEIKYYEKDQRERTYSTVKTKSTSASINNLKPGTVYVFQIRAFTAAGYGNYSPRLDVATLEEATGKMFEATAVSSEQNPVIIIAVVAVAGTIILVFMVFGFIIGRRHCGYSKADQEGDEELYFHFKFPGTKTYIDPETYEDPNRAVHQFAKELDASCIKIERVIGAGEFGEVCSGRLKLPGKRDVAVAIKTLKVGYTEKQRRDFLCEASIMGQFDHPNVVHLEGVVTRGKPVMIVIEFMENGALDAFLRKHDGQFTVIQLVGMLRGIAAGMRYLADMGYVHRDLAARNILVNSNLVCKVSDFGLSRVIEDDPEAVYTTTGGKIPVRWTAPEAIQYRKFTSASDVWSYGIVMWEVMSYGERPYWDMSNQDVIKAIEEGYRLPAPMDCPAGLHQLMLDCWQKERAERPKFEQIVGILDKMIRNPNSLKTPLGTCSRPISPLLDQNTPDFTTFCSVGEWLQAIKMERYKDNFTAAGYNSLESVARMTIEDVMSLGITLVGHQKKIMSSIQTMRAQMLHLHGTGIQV
compound,measurement,setting,value
O=[N+]([O-])c1ccc(-c2nc(-c3ccc(F)cc3)c(-c3ccncc3)[nH]2)cc1,residual activity,[1],90%
same,residual activity,[2],105%
same,residual activity,[3],107%
same,residual activity,[4],100%
same,residual activity,[5],94%
same,residual activity,[6],101%
same,residual activity,[7],93%
same,residual activity,[8],103%
same,residual activity,[9],94%
same,residual activity,[10],111%
same,residual activity,[11],109%
same,residual activity,[12],126% (inactive)
same,residual activity,[13],82%
same,residual activity,[14],89%
same,residual activity,[15],76%
same,residual activity,[16],76%
same,residual activity,[17],75%
same,residual activity,[18],107%
